According to PubChem BioAssay (NCATS):
Results filed as inconclusive are left out. The source made the active and inactive calls. Unless noted, calls follow the shape of the dose curve; as a rule, active = well fitted curve in the direction sought with a large enough effect; inconclusive = small, poorly fitted or top-dose-only effect, or another doubt; inactive = no such curve, though single readings can be large; an effect the other way counts as inactive or inconclusive.

Tests used:
[1] = biological target: Lysosomal acid glucosylceramidase (Homo sapiens) (UniProt P04062); assay: Glucocerebrosidase-p2 (AID 348; in the data active = potency below about 10 µM; also: potency is read from the fitted curve at half-maximal effect); conditions: purified GBA, blue fluorogenic substrate, 40 min
Chain of Lysosomal acid glucosylceramidase (Homo sapiens) (P04062 whole entry, looked up): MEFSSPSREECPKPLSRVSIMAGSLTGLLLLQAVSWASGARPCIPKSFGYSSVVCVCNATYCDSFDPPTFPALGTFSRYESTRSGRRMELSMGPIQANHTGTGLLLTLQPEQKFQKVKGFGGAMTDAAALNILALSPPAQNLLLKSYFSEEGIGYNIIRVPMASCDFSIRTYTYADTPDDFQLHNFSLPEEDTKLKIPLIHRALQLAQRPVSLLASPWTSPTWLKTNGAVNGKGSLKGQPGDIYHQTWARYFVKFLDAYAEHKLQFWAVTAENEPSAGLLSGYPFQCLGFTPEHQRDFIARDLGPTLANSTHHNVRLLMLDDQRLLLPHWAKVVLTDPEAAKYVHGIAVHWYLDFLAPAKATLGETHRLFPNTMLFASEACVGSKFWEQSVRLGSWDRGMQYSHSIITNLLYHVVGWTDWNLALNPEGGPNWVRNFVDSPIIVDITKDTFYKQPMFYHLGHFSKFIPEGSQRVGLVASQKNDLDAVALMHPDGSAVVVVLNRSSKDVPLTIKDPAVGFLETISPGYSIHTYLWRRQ
Outline: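 Normal human glucocerebrosidase (0.2 nM) with blue fluorogenic substrate (80 uM final) in citrate/phosphate pH 5.9 with 10mM sodium taurocholate, 0.01% tween-20; 40 min RT, NaOH/glycine stop; fluorescence Ex 365/Em 440; AC50 from a titration from 0.6 nM upwards.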

[2] = AP1 Signaling Pathway (AID 357; active = well fitted curve in either direction with a large enough effect, not every such curve was filed as active;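 also: ME-180 reporter cells stimulated with EGF at its EC50 level; % is scaled to controls: 0 for no effect and ±100 for the full control effect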); conditions: ME-180 AP-1-bla reporter, EGF-induced, beta-lactamase ratio, 5 h; at 7.69 µM (top of the series) unless noted
Outline: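 Modulation of EGF-driven AP-1 transcription was assessed with a beta-lactamase reporter in ME-180 cells. Compound and EC50 EGF were co-incubated 5 hours at 37 °C before 2.5-hour CCF4 loading at room temperature and dual-emission reading.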

[3] = biological target: Cytochrome P450 1A2 (Homo sapiens) (UniProt P05177); assay: p450-cyp1a2 (AID 410; calls by dose curve; also: potency is read from the fitted curve at half-maximal effect;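 as to activity change, negative = inhibition: -100% = full effect of reference inhibitor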); conditions: recombinant CYP1A2, luciferin-ME demethylation, luminescence; series mostly up to 57 µM
Chain of Cytochrome P450 1A2 (Homo sapiens) (P05177 whole entry, looked up): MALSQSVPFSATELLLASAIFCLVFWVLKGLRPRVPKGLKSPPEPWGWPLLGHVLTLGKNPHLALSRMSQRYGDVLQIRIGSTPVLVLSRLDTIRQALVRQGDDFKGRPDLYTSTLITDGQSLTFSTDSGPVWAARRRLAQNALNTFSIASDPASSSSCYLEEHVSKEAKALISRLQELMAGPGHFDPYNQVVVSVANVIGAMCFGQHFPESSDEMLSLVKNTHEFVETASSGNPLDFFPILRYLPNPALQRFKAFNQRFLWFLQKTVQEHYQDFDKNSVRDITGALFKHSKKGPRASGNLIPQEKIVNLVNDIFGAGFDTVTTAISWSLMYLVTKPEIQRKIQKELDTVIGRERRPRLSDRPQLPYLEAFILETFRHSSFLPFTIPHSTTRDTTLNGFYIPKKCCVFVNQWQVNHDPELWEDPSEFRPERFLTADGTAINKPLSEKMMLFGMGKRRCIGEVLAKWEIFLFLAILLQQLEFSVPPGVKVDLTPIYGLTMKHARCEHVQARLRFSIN
Outline: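 20nM CYP1A2, 100uM Luciferin-ME (=Km), 100mM KPO4; cpd 10 min RT; +NADPH regen, 60 min RT; stop/detect 20 min; luminescence. Normalized to furafylline 57 uM = full inhibition.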

[4] = NFAT Signaling Pathway (AID 444; active = well fitted curve in either direction with a large enough effect, not every such curve was filed as active;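 also: carbachol stimulus at about its EC50 of 1 µM final; % is scaled to controls: 0 for no effect and ±100 for the full control effect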); conditions: Jurkat NFAT-bla M1, carbachol, beta-lactamase ratio, 5 h; at 7.69 µM (top of the series) unless noted
Outline: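 Jurkat cells carrying an NFAT-driven β-lactamase reporter and co-transfected muscarinic M1 receptor were treated with compound plus carbachol (1 uM final, an EC50 level) for 5 h at 37 °C. CCF4 loading followed for 1 h at RT; 460/530 nm ratio gave %activity.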

[5] = Stat Signaling Pathway (AID 446; active = well fitted curve in either direction with a large enough effect, not every such curve was filed as active;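 also: ME-180 cervical cancer cells given 40 pM IL-6 alongside compound; SIE-controlled beta-lactamase reporter measured as 460/530 nm FRET emission ratio; % is scaled to controls: 0 for no effect and ±100 for the full control effect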); conditions: ME-180 SIE beta-lactamase reporter, IL-6 stimulated, 5 h; at 7.69 µM (top of the series) unless noted
Outline: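 Emission at 460 and 530 nm (excitation 405 nm) reports SIE-controlled beta-lactamase in ME-180 cells. Cells received compound with 40 pM IL-6 for 5 hrs at 37 C; data scaled between 300 pM IL-6 and 125 nM JAK-inhibitor controls.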

[6] = biological target: Glucocorticoid receptor (Homo sapiens) (UniProt P04150); assay: GR-GFP Redistribution (AID 450;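 active = compounds whose dose series gives a full or clear partial fitted curve of increased nuclear translocation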; also: potency is read from the fitted curve at half-maximal effect); conditions: U2OS GR-GFP nuclear translocation, laser cytometry, 2 h
Chain of Glucocorticoid receptor (Homo sapiens) (P04150 whole entry, looked up, the tested form may be a part): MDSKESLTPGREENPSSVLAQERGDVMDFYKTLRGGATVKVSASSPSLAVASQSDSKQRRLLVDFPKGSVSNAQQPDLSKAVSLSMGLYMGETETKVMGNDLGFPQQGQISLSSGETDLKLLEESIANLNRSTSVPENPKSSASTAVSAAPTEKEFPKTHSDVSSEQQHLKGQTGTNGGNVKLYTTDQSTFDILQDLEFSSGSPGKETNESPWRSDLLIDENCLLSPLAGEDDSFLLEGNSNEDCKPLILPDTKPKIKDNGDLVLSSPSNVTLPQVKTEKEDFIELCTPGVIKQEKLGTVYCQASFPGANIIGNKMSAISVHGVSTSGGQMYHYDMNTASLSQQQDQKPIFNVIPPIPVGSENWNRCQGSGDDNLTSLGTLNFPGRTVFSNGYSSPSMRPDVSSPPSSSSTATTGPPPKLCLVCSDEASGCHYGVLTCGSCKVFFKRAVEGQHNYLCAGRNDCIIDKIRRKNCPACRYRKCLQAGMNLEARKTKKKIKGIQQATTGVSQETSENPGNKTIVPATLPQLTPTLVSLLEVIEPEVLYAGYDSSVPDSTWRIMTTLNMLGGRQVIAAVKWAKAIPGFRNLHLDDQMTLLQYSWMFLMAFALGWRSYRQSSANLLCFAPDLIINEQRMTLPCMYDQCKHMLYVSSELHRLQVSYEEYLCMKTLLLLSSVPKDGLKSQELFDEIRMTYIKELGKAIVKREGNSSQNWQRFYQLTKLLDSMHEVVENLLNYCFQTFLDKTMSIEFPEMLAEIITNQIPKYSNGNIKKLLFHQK

[7] = biological target: Glucocorticoid receptor (Homo sapiens) (UniProt P04150); assay: GR-EFC Redistribution (AID 451; calls by dose curve; also: potency is read from the fitted curve at half-maximal effect); conditions: CHO-K1 GR-EFC translocation, beta-gal luminescence, 2 h
Outline: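 CHO-K1 cells stably expressing nuclear-localized β-gal enzyme acceptor and GR fused C-terminally to the enzyme donor fragment; ligand-driven nuclear translocation restores β-gal by complementation. Compounds titrated up to 46 uM final, 2 h at 37 °C; luminescence read.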

[8] = biological target: Mitogen-activated protein kinase 10 (Mus musculus) (UniProt Q61831); assay: JNK3 AlphaScreen Assay (AID 530; active = well fitted curve in either direction with a large enough effect, not every such curve was filed as active;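 also: kinase came from lysate of stimulated human HepG2 cells; signal reports phosphorylation of biotinylated GST-cJun 1-79 at Ser73 with 10 µM ATP; % is scaled to controls: 0 for no effect and ±100 for the full control effect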); conditions: JNK3 lysate, c-Jun phosphorylation; series mostly up to 57.1 µM
Outline: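 Biotinylated GST-cJun(1-79) served as substrate for JNK3 in HepG2 lysates stimulated with IL-1beta and TNF-alpha. ATP was 10 uM final, pH 7.6. Ser73 phosphorylation was quantified by AlphaScreen (680 nm excitation).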

[9] = biological target: 3',5'-cyclic-AMP phosphodiesterase 4B (Homo sapiens) (UniProt Q07343); assay: qHTS Assay for Inhibitors of PDE-IV (AID 607; active = well fitted activation curve with a large enough effect in the main read-out, with a control signal flat, not every such curve was filed as active; also: % of control where 0% means no effect); conditions: HEK293 ACTOne CNG channel cells, membrane potential fluorescence; series mostly up to 22.9 µM
Chain of 3',5'-cyclic-AMP phosphodiesterase 4B (Homo sapiens) (Q07343 whole entry, looked up): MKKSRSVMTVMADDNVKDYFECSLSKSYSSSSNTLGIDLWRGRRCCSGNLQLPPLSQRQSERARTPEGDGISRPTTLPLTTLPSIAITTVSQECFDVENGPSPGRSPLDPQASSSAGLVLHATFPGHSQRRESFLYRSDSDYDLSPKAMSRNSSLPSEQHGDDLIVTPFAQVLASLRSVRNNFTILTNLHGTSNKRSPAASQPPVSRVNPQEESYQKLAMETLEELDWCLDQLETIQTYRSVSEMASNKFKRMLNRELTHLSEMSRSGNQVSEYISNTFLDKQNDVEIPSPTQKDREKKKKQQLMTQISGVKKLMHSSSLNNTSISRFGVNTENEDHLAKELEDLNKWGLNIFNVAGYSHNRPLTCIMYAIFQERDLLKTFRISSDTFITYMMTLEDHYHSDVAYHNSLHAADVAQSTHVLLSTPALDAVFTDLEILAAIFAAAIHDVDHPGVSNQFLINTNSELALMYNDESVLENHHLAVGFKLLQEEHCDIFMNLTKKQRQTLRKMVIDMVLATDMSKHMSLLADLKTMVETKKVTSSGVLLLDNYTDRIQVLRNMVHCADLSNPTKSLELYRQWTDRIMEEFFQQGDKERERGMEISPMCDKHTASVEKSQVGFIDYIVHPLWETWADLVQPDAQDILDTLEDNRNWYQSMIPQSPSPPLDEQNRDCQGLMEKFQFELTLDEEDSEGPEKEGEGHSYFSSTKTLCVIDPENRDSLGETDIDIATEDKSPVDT
Outline: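 The readout is membrane depolarisation from a cAMP-sensing CNG channel, detected with a potential dye at ex 535/em 590. Cells were HEK293-derived (endogenous PDE-IV) at 1000 cells/well, titrated up to 22.9 uM final.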

[10] = biological target: Cytochrome P450 3A4 (Homo sapiens) (UniProt P08684); assay: qHTS Assay for Inhibitors and Substrates of Cytochrome P450 3A4 (AID 884); conditions: recombinant CYP3A4, Luciferin-PPXE luminescence; series mostly up to 57.1 µM; also: potency is read from the fitted curve at half-maximal effect; nearly all actives have a fitted effect of over 50% in size
Chain of Cytochrome P450 3A4 (Homo sapiens) (P08684 whole entry, looked up): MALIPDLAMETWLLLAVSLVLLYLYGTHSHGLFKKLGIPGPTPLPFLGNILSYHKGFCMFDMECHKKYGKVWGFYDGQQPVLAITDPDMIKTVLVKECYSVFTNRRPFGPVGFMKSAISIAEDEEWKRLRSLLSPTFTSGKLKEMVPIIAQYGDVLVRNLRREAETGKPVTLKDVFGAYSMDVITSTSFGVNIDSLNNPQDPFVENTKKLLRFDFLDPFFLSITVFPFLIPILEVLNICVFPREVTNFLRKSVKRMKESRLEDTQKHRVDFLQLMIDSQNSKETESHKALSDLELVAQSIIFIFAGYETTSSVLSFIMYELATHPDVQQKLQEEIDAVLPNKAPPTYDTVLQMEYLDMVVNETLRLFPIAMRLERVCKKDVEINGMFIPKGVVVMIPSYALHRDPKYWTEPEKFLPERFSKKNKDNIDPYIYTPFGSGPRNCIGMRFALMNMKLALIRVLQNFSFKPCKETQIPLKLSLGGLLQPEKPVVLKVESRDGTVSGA
Outline: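 Luminescent readout of luciferin produced by CYP3A4 (20 nM) dealkylation of Luciferin-PPXE, 25 uM (its KM). NADPH-driven reaction ran 60 min at RT after 10 min compound preincubation; data scaled to 57 uM ketoconazole as 100% inhibition.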

[11] = biological target: Cytochrome P450 3A4 (Homo sapiens) (UniProt P08684); assay: qHTS Assay for Activators of Cytochrome P450 3A4 (AID 885); conditions: recombinant CYP3A4, Luciferin-PPXE luminescence, 60 min; series mostly up to 57.1 µM; also: nearly all actives have a fitted effect of over 65% in size
Outline: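 Activators are scored by enhanced luminescence from CYP3A4 conversion of luciferin-PPXE (25uM, equal to KM) to luciferin, after 60 min at RT with an NADPH-regenerating system.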

[12] = qHTS Assay for Lipid Storage Modulators (AID 1519; calls by dose curve); conditions: Drosophila S3 cells, BODIPY lipid droplet/cell ratio, laser cytometry, cells loaded with oleic acid; for activity change, negative = inhibition: at 57.5 µM (top of the series)
Outline: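 Cells seeded at 5,000 per well were treated with compounds over a concentration series and loaded with oleic acid (400 uM, as added). Lipid droplet fluorescence (488 nm excitation, 500-530 nm channel) was read by laser-scanning cytometry and normalized to 20 uM Triacsin C.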

[13] = Primary qHTS for small molecule stabilizers of the endoplasmic reticulum resident proteome: Secreted ER Calcium Modulated Protein (SERCaMP) assay (AID 1508630); conditions: SH-SY5Y GLuc-SERCaMP (Gaussia luciferase released on ER calcium loss) secretion, thapsigargin, luminescence; series mostly up to 38.4 µM; also: % is scaled to controls: 0 for no effect and ±100 for the full control effect
Outline: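 The SH-SY5Y reporter protocol was run at 3 concentrations up to 38.3 uM (primary) or 11 concentrations (follow-up): 16 h compound, 100 nM thapsigargin for 4 h, then extracellular luciferase luminescence.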

[14] = biological target: Cytochrome P450 2C9 (Homo sapiens) (UniProt P11712); assay: qHTS Assay for Inhibitors and Substrates of Cytochrome P450 2C9 (AID 883); conditions: recombinant CYP2C9, luciferin-H luminescence, 60 min; series mostly up to 57.1 µM; also: % is scaled to controls: 0 for no effect and ±100 for the full control effect; nearly all actives have a fitted effect of over 60% in size
Chain of Cytochrome P450 2C9 (Homo sapiens) (P11712 whole entry, looked up): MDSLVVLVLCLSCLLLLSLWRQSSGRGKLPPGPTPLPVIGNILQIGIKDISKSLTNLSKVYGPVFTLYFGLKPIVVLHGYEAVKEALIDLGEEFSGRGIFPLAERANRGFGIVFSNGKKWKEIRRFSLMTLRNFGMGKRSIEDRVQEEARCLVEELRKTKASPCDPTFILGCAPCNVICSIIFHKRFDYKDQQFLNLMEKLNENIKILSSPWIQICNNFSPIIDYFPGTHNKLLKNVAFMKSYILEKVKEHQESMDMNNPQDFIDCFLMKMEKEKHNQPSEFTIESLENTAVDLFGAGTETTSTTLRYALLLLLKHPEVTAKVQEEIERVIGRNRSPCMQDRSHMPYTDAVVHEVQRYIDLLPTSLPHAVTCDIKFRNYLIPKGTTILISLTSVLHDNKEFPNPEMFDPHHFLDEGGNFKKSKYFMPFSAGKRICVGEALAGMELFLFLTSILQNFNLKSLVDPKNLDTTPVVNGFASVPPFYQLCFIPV
Outline: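 Human CYP2C9 (10nM) hydroxylated Luciferin-H (100uM, at its KM) to luciferin in 25mM KPO4. Compound was preincubated 10 min at 37C, then NADPH regeneration started a 60 min reaction at 37C. Luminescence was read after detection reagent, normalized to 57uM sulphaphenazole.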

[15] = Confirmation and Secondary Assay for Modulators of Hemoglobin Beta Chain Splicing at IVS2 654 locus (AID 910); conditions: HeLa EGFP-654 splicing reporter, GFP fluorescence, 48 h; series mostly up to 38.3 µM;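 also: per-well total GFP intensity by laser scanning cytometry after 2-day treatment; % of control where 0% means no effect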
Outline: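 HeLa cells stably carrying EGFP interrupted by mutant beta-globin IVS2-654 intron (CMV-driven) were treated with compound for 2 days at 37C; corrected splicing was scored as total peak GFP intensity per well (488 nm excitation, 500-520 nm emission).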

[16] = qHTS Assay for Identification of Small Molecule Agonists for Hypoxia Response Element Signaling Pathway (AID 914; active = well fitted activation curve with a large enough effect in the signal ratio, with a control signal flat, not every such curve was filed as active; the % refers to the signal ratio; also: % of control where 0% means no effect); conditions: ME-180 (cervical carcinoma) HRE-bla reporter, beta-lactamase ratio, CoCl2, 17 h; activation: stronger effect = higher value
Outline: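 AC50 values come from titration-series %Activity, taken as the 460/530nm ratio of CCF4 fluorescence (excitation 405nm). CellSensor HRE-bla ME-180 cells were treated 17 hours at 37 C with compound plus an EC50 level of CoCl2.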

[17] = Confirmation and Secondary Assay for Modulators of Hemoglobin Beta Chain Splicing at IVS2 705 locus (AID 930); conditions: HeLa EGFP-705 splicing reporter, GFP fluorescence, 48 h; series mostly up to 38.3 µM;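 also: HeLa cells stably expressing the EGFP-705 splicing reporter; % of control where 0% means no effect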
Outline: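 Restored EGFP fluorescence after 2-day compound exposure reports splicing correction in IVS2-705 EGFP reporter HeLa cells; positive control was 500 nM splice-blocking PNA oligo. Signal measured as well total peak GFP intensity (488 nm excitation).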

[18] = biological target: Cytochrome P450 2C19 (Homo sapiens) (UniProt P33261); assay: qHTS Assay for Inhibitors and Substrates of Cytochrome P450 2C19 (AID 899); conditions: recombinant CYP2C19, luciferin-H EGE luminescence; series mostly up to 57.1 µM; also: potency is read from the fitted curve at half-maximal effect; nearly all actives have a fitted effect of over 60% in size
Chain of Cytochrome P450 2C19 (Homo sapiens) (P33261 whole entry, looked up): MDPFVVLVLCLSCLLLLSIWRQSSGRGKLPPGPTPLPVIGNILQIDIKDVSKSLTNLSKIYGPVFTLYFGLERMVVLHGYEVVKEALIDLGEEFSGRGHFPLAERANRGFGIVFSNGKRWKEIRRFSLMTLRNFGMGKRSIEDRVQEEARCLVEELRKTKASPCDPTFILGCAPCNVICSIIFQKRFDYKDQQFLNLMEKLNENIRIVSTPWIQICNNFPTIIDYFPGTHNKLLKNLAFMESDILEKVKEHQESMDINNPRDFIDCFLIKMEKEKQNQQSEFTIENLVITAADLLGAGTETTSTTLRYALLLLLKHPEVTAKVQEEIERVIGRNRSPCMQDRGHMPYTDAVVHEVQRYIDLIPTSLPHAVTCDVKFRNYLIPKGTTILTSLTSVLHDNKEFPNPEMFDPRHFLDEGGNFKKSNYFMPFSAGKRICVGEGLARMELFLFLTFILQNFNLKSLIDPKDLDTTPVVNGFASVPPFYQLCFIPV
Outline: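 Human CYP2C19 (5nM) with Luciferin-H EGE at 10uM (its KM) in 50mM KPO4 was preincubated with compound for 10 min at 37C. NADPH regeneration started a 60 min 37C reaction. Luciferin was read by luminescence, normalized to 57uM ketoconazole.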

[19] = biological target: Ubiquitin carboxyl-terminal hydrolase 1 (Homo sapiens) (UniProt O94782); assay: Inhibitors of USP1/UAF1: Pilot qHTS (AID 504865); conditions: purified USP1/UAF1, Ub-rhodamine cleavage fluorescence; series mostly up to 54.9 µM;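 also: rhodamine fluorescence freed from ubiquitin-rhodamine substrate followed over time; top concentration of the series differs between compounds; % is scaled to controls: 0 for no effect and ±100 for the full control effect; nearly all actives have a fitted effect of over 35% in size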
Chain of Ubiquitin carboxyl-terminal hydrolase 1 (Homo sapiens) (O94782 whole entry, looked up): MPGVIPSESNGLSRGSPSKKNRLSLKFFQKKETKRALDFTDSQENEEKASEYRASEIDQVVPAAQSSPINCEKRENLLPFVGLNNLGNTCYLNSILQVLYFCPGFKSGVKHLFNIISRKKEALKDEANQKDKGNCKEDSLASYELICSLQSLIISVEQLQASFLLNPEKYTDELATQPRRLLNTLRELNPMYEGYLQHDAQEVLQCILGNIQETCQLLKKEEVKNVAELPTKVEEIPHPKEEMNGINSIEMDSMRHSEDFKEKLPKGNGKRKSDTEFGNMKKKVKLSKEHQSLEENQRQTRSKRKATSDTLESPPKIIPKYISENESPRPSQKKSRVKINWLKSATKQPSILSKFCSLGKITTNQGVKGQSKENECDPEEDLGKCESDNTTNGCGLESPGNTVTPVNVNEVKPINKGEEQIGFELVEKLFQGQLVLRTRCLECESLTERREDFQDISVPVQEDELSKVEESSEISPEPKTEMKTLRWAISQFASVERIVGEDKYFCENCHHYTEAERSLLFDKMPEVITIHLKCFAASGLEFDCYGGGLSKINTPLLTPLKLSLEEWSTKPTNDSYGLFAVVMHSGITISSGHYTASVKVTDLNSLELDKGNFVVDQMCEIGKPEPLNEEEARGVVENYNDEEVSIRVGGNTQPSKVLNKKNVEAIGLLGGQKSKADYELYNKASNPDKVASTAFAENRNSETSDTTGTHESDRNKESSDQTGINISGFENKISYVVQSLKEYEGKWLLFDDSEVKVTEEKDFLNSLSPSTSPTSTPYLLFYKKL
Outline: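 Enzyme-free wells gave the negative control, while test wells held 1nM USP1/UAF1 preincubated with compound for 15 min at room temperature. Ub-Rho at 150nM final started the reaction, and fluorescence at 480/540 nm was recorded kinetically.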

[20] = measured here: cell count channel max response
[21] = measured here: lipid channel max response

COc1ccc(-n2c(=O)c(-c3cn(C)c4ccccc34)nc3cnc(OC)nc32)cc1
-9.54%: max response [12, 21]
4.94%: max response [12, 20]
inactive: Potency [1] > 11.4 µM | activity change, negative = inhibition [2] -6.77% | Potency [3] | activity change, negative = inhibition [4] -7.96% | activity, negative = inhibition [5] 5.87% | Potency [6] > 9.22 µM | Potency [7] > 46 µM | outcome [8] | Potency [9] | Potency [11] | activity change, negative = inhibition [12] -13.3% | Potency [13]
active: Potency [10] 1.58 µM

CNc1nc(-c2ccccc2Cl)nc2ccccc12
-3.59%: max response [12, 20]
active: Potency [1] 5.87 µM | Potency [3] 0.126 µM
-2.38%: max response [12, 21]
inactive: activity change, negative = inhibition [2] -4.05% | activity change, negative = inhibition [4] 12.6% | activity, negative = inhibition [5] -8.45% | Potency [6] > 46 µM | Potency [7] > 46 µM | outcome [8] | Potency [9] | activity change, negative = inhibition [14] 75.1% [at 2.29 µM] | Potency [11] | outcome [15] | activation [16] 11.6% | outcome [17] | activity change, negative = inhibition [12] 5.07% | Potency [13]

Cc1ccccc1-c1cncnc1Nc1ccc(F)cc1
2.59%: max response [12, 21]
-4.87%: max response [12, 20]
inactive: Potency [1] > 11.4 µM | activity change, negative = inhibition [2] 15.1% | activity change, negative = inhibition [4] 3.46% | activity, negative = inhibition [5] 32.1% | Potency [6] > 46 µM | Potency [7] > 46 µM | outcome [8] | Potency [11] | outcome [15] | outcome [17] | activity change, negative = inhibition [12] 6.79% | Potency [19] | Potency [13]
active: Potency [3] 10 µM | Potency [10] 0.199 µM | Potency [18] 5.01 µM

COc1ccc(Oc2ncc3nc(-c4ccc(OC)cc4)c(=O)n(Cc4cccs4)c3n2)cc1
inactive: Potency [1] > 11.4 µM | activity change, negative = inhibition [2] -28.2% | activity change, negative = inhibition [4] 2.5% | activity, negative = inhibition [5] 8.59% | Potency [6] > 9.22 µM | Potency [7] > 46 µM | outcome [8] | Potency [9] | Potency [11] | activity change, negative = inhibition [12] 6.95% | Potency [13]
21.9%: max response [12, 21]
13.2%: max response [12, 20]
active: Potency [3] 15.8 µM

CNc1ncncc1-c1ccccc1OC
8.32%: max response [12, 20]
13.5%: max response [12, 21]
active: Potency [3] 1.58 µM
inactive: Potency [1] > 11.4 µM | activity change, negative = inhibition [2] -10.6% | activity change, negative = inhibition [4] 8.73% | activity, negative = inhibition [5] 6.99% | Potency [6] > 46 µM | Potency [7] > 46 µM | outcome [8] | Potency [11] | outcome [15] | activation [16] 5.66% | outcome [17] | activity change, negative = inhibition [12] 5.61% | Potency [19] | Potency [13]
